Data published in PubChem BioAssay (NCI).
Compounds without any hit were thinned out: in the full panel of roughly 79,000, 15% have a hit. Rule as the data show it: active = growth inhibition above about 70%; inactive = the rest.

Columns and labels:
[1] = NCI Yeast Anticancer Drug Screen. Data for the rad50 strain (AID 155);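 also: 0% = growth of vehicle-only cultures of the same strain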; settings: S. cerevisiae rad50 strain growth inhibition; at 50.0 µM; hits give high values
Method in brief: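 A DNA repair-deficient yeast mutant serves as the test organism; compound-induced growth inhibition is calculated against vehicle-treated cells.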

[2] = NCI Yeast Anticancer Drug Screen. Data for the mec2-1 strain (AID 157); settings: S. cerevisiae mec2-1 strain, at 50.0 µM, hits give high values
Method in brief: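 Compounds were applied to mec2-1 yeast cells. Their growth was then compared with that of vehicle-treated cultures to give growth inhibition.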

[3] = NCI Yeast Anticancer Drug Screen. Data for the sgs1 mgt1 strain (AID 161);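 also: 0% = growth of cultures given vehicle only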; settings: S. cerevisiae sgs1 mgt1 strain, at 50.0 µM, hits give high values
Method in brief: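 This yeast growth screen uses a strain with defined DNA-repair lesions; compound-treated growth is compared with vehicle-treated growth.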

[4] = NCI Yeast Anticancer Drug Screen. Data for the cln2 rad14 strain (AID 165);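 also: 0% = growth equal to vehicle treated cultures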; settings: S. cerevisiae cln2 rad14 strain, at 50.0 µM, hits give high values
Method in brief: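 Strain: cln2 rad14 yeast, altered in cell cycle control and DNA damage repair. Read-out: growth inhibition vs vehicle.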

[5] = NCI Yeast Anticancer Drug Screen. Data for the bub3 strain (AID 167); settings: S. cerevisiae bub3 mutant strain, at 50.0 µM, hits give high values
Method in brief: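 Inhibition values come from growth of compound-treated mutant yeast normalised to vehicle-treated controls.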

[6] = NCI Yeast Anticancer Drug Screen. Data for the mlh1 rad18 strain (AID 175); settings: S. cerevisiae mlh1 rad18 strain growth inhibition; at 50.0 µM; hits give high values
Method in brief: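 A repair-deficient yeast strain is exposed to test compound, and growth is scored relative to vehicle-treated controls.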

Measured: growth inhibition

CCC(C(=O)O)=C1CCCCC1
inactive: [1] 11.1% | [2] -8.15% | [3] -0.35% | [4] 9.15% | [5] 5.85% | [6] -3.9%

N#C/C(=C\n1c(=S)[nH]c2ccccc21)c1nc2ccccc2s1
inactive: [1] -2.85% | [2] -4.45% | [3] -9.15% | [4] -4.15% | [5] 4.25% | [6] 36.8%

COc1ccc(N=Cc2c(O)c(O)c(C(C)C)c3cc(C)c(-c4c(C)cc5c(C(C)C)c(O)c(O)c(C=Nc6ccc(OC)cc6)c5c4O)c(O)c23)cc1
inactive: [1] 2.2% | [2] 1.75% | [3] -12.2% | [4] -18.4% | [5] -5.75% | [6] -6.2%

CS(=O)(=O)CC(O)(c1ccc(Cl)cc1)c1ccccn1 (stereo unspecified)
inactive: [1] 11.5% | [2] 0.85% | [3] -6.55% | [4] -21.6% | [5] -0.8% | [6] 3.8%

CC(C)(C)N1COCC(COc2ccc(Cl)cc2)OC1 (stereo unspecified)
inactive: [1] -13.3% | [2] -3.5% | [3] 4.95% | [4] 11.4% | [5] -16.1% | [6] 24.8%

Fc1cccc(CSc2cnnc(SCc3cccc(F)c3)c2SCc2cccc(F)c2)c1
inactive: [1] -14.8% | [2] -7.1% | [3] -13.7% | [4] 14.6% | [5] -10.8% | [6] -32%

CC(=O)Nc1ccc[n+](C)c1
inactive: [1] 0.65% | [2] 17.9% | [3] -6.9% | [4] -3.3% | [5] 33.3% | [6] -1.95%

CCC1(C)CCC(C)c2ccccc21 (stereo unspecified)
inactive: [1] -1.75% | [2] -5.4% | [3] 3.45% | [4] 3.45% | [5] -0.8% | [6] 0.3%

Cc1cc[n+](CC(=O)CCc2ccc(C(=O)C[n+]3ccc(C)cc3)cc2)cc1
inactive: [1] 41.1% | [2] -1.85% | [3] 34.3% | [4] -6.4% | [5] -3.95% | [6] 11.1%

CN1C(=O)c2ccccc2N(C)C(=O)c2ccccc21
inactive: [1] 0.9% | [2] -15.1% | [3] 11.3% | [4] -2.45% | [5] 4.85% | [6] 12%

O=C(O)C#Cc1ccc([N+](=O)[O-])cc1
inactive: [1] 13.6% | [2] -7.6% | [3] 2.35% | [4] -20.2% | [5] -11.9% | [6] 16.5%

CN[C@H]1CCc2cc(OC)c(OC)c(OC)c2-c2ccc(O)c(=O)cc21
inactive: [1] 23.8% | [2] -9.45% | [3] 24.8% | [4] -43.5% | [5] 0.3% | [6] 29.7%

COC(=O)C1CCC(=O)N1CN(C(C)=O)c1ccccc1 (stereo unspecified)
inactive: [1] 10.1% | [2] 8.6% | [3] -14.1% | [4] 9% | [5] -5.8% | [6] -30.6%

O=C(O)CNc1ccc([N+](=O)[O-])cc1C(=O)O
inactive: [1] -1.25% | [2] -1% | [3] 2.75% | [4] 7.4% | [5] -6.7% | [6] -5.95%

CCOC(=O)C1C=C1C(C)(C)O (stereo unspecified)
inactive: [1] -15.4% | [2] 9.3% | [3] -13.1% | [4] 1% | [5] 3.9% | [6] -32.9%

CC(=O)O[C@H]1C[C@]2(C)C(CCC3O[C@@]32C)[C@@]2(CC(c3ccoc3)OC2O)[C@@H]1C (stereo partly specified)
inactive: [1] -10.8% | [2] -16.1% | [3] -29.9% | [4] -10.1% | [5] -23.1% | [6] -13.2%

O=C1NN(c2ccccc2)CCO1
inactive: [1] -2.45% | [2] -3.2% | [3] -5.25% | [4] -18.6% | [5] 0.1% | [6] 2.15%

N#CC1=C(c2ccccc2)NN(Cc2ccccc2)C(c2ccc(Cl)cc2)CC1=O (stereo unspecified)
inactive: [1] 31.9% | [2] 7.25% | [3] 8.25% | [4] -44.1% | [5] 2.6% | [6] 30.6%

CN(N=O)c1nc2c(C(N)=O)ncn2s1
inactive: [1] 10.2% | [2] 16.4% | [3] 4.95% | [4] 2.2% | [5] 13.9% | [6] 24.1%

O=C(OCC(O)C(O)C(O)C(O)COC(=O)c1ccccc1)c1ccccc1 (stereo unspecified) (tested in a mixture with another compound)
inactive: [1] -0.9% | [2] 3.6% | [3] -0.75% | [4] -29.6% | [5] 0.85% | [6] 12.2%

O=c1[nH]cc(Cl)cc1[N+](=O)[O-]
inactive: [1] 10.8% | [2] 3.95% | [3] -1.4% | [4] 2.3% | [5] -17.8% | [6] 1.7%

COC1OC(OC)c2cc([N+](=O)[O-])ccc21 (stereo unspecified)
inactive: [1] 9.9% | [2] 17.3% | [3] 18.1% | [4] 23.2% | [5] -11.1% | [6] 50.2%

Cc1cccc(C)c1NC(=O)C(Cl)(Cl)Sc1ccc(Cl)cc1Cl
inactive: [1] 0.3% | [2] -34.9% | [3] 5.9% | [4] 8.65% | [5] -5.2% | [6] -2.6%

CC(=O)N(Cl)c1ccc(N=Nc2ccccc2)cc1F
inactive: [1] 24.5% | [2] 15.1% | [3] 32.5% | [4] -9.7% | [5] -7.7% | [6] 6.8%

O=C(Nc1ccccc1)OC1C=CC2CCC1C2 (stereo unspecified)
inactive: [1] 7.75% | [2] 3.35% | [3] 38.6% | [4] 12.8% | [5] 17.8% | [6] 58.3%

Nc1ccc([N+](=O)[O-])c2ccccc12
inactive: [1] 17.1% | [2] -8.75% | [3] 12.7% | [4] 10.8% | [5] 24.6% | [6] 12.7%

CC(C)(C)CC(C)(C)c1ccc(OCc2ccc(C(F)(F)F)cc2)cc1
inactive: [1] 14.2% | [2] 10.9% | [3] 5.1% | [4] 13.4% | [5] -4.8% | [6] -1.7%

CC1=Nc2cc(C)c(C)cc2NC(=O)C1
inactive: [1] -16.8% | [2] -43.9% | [3] -6.1% | [4] 20.4% | [5] -21.9% | [6] -1.7%

CC(C)(C)C1COC(c2ccccc2)(c2ccccc2)C1 (stereo unspecified)
inactive: [1] -24.6% | [2] -1.55% | [3] 8.7% | [4] -26.5% | [5] -2.4% | [6] -15.3%

COc1cc(CC2c3cc(OC)c(OC)cc3CC[N+]2(C)C)c(Oc2cc(CC3c4cc(OC)c(OC)cc4CC[N+]3(C)C)ccc2OC)cc1OC (stereo unspecified)
inactive: [1] 8.35% | [2] 10.1% | [3] -0.85% | [4] -4.45% | [5] -6.05% | [6] 28.6%

CC1=C(\C=C/C(C)=C/C=C/C(C)=C/C=N/NC(=O)c2cccnc2)C(C)(C)CCC1
inactive: [1] 2.4% | [2] -7.4% | [3] 33.5% | [4] 41.6% | [5] 30% | [6] 27.6%

[Cl][Eu]([Cl])[Cl]
inactive: [1] 22.4% | [2] 17.9% | [3] 24.2% | [4] 42.9% | [5] 34.2% | [6] 19.8%

Cc1cc(C(c2ccccc2)c2cc(C)cc(C(C)(C)CC(C)(C)C)c2O)c(O)c(C(C)(C)CC(C)(C)C)c1
inactive: [1] 3.9% | [2] 5% | [3] -10% | [4] 20.8% | [5] 5.2% | [6] 8%

COc1cccc(NC(=S)NCc2cccnc2)c1
inactive: [1] -13.4% | [2] -24.9% | [3] 9.1% | [4] 9.25% | [5] -13.2% | [6] -5.3%

OCC1C=Cc2ccccc21 (stereo unspecified)
inactive: [1] -3.8% | [2] 0.65% | [3] -0.6% | [4] 2.15% | [5] 14.5% | [6] -2.4%

S=C=Nc1ccc(CSc2nc3ccccc3[nH]2)cc1
inactive: [1] 0.8% | [2] -9.25% | [3] 12.8% | [4] 2.4% | [5] 9.4% | [6] -11.2%

CCOC(=O)C1CC(=O)c2cc(OC)c(OC)cc2C1c1ccc(OC)c(OC)c1 (stereo unspecified)
inactive: [1] 1.85% | [2] -14.1% | [3] 0.1% | [4] -29.7% | [5] 13.8% | [6] -26.4%

CC(C(=O)c1ccccc1)C(O)(C(F)(F)F)C(F)(F)F (stereo unspecified)
inactive: [1] -5.15% | [2] 2.6% | [3] 4.25% | [4] -24.4% | [5] -0.85% | [6] -9.05%

Cc1[nH]c(C)c2ccc(=O)ccc12
inactive: [1] -51.4% | [2] -8.35% | [3] -16.6% | [4] -58.2% | [5] -2% | [6] -7.65%

O=C(c1ccc([N+](=O)[O-])cc1)c1cc2ccccc2oc1=O
inactive: [1] -12.1% | [2] -8.5% | [3] -9.85% | [4] -73% | [5] -18.4% | [6] -9%

NC(N)=NC(N)=Nc1ccc(N=C(N)N=C(N)N)cc1
inactive: [1] 3.55% | [2] -12.7% | [3] -6.2% | [4] -0.75% | [5] 10.2% | [6] -1.3%
